Source: PubChem BioAssay (National Center for Advancing Translational Sciences (NCATS))
D3 antag – antagonists of human D3 dopamine receptor. P35462. D3R cells, DiscoveRx beta-arrestin luminescence, antagonist mode; stronger effect = lower value. max response, negative = inhibition, %. 360,000 compounds, 2.5% hits. AID 652054; in the data active = max response below about -50%; inconclusive = no clear call, values can overlap the other calls; note: % is set by controls: 0 for no effect and ±100 for the full control effect
Target sequence (P35462 whole entry, looked up): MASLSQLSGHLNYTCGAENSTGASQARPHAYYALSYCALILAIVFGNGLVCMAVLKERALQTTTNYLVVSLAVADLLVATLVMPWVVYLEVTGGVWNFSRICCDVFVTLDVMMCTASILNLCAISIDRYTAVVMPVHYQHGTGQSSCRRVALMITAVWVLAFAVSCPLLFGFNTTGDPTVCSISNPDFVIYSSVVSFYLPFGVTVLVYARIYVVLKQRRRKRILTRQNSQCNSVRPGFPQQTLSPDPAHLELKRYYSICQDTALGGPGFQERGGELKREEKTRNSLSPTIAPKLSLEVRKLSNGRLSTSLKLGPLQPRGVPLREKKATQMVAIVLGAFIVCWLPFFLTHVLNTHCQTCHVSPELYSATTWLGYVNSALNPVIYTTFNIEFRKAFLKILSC
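Cells expressing the human receptor were seeded at 1500 cells/well, incubated overnight at 37 degrees C in 5% CO2, then exposed to library compounds with dopamine controls for 90 minutes at 37 degrees C before luminescent detection.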
D1 antagonist – blocks dopamine activation of the human D1 receptor | HEK293 TREx D1 cells, calcium flux, dopamine EC80; stronger effect = lower value | P21728 | AID 504652 | activity change, negative = inhibition, % at 10 µM | 360,000 compounds, 3.2% hits; in the data active = activity change below about -30%; note: % is set by controls: 0 for no effect and ±100 for the full control effect
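Tetracycline-induced HEK293 Trex D1 cells, force-coupled to calcium, dye-loaded; compounds added and read 180 s, then EC80 dopamine added and calcium flux tracked kinetically another 180 s.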
D1 potentiator – potentiators of human D1 dopamine receptor | AID 504651 | 360,000 compounds, 0.036% hits | potentiation, % at 10 µM | P21728 | HEK293 TREx D1 cells, calcium flux, dopamine EC20 potentiation; in the data active = potentiation above about 30%; note: 0% is about no effect
D1 ag – agonists of human D1 dopamine receptor | P21728 | HEK293 T-REx D1 cells, calcium flux, agonist mode | activation, % at 2 µM | 360,000 compounds, 1% hits | AID 504660; in the data active = activation above about 30%; note: 0% is about no effect
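Tetracycline-induced HEK293 TREx D1 cells, force-coupled to calcium signalling, were dye-loaded with a no-wash calcium kit. Compound was pin-added after a 10 s baseline. Fluorescence was read kinetically at 1 cycle/s for 180 s, with calcium rises flagged as agonism.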
D3 ag – D3 dopamine receptor (human) agonism; P35462; D3R DiscoveRx beta-arrestin cells, luminescence, 90 min; max activation, %; 410,000 compounds, 0.58% hits; AID 652048; in the data active = max activation above about 30%; note: 0% is about no effect
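Agonist mode: compounds and dopamine controls were applied to plated cells for 90 min at 37 degrees C after an overnight attachment at 1500 cells/well. Luminescent read-out followed 30 - 60 minutes at room temperature with DiscoveRx detection reagent.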
An asterisk follows results filed as active; ? = inconclusive; . = no result shown; ! = not confirmed by another sample. Compounds with a hit are over-represented: about 6% of the library has one in this group of screens.

SMILES	D3 antag	D1 antagonist	D1 potentiator	D1 ag	D3 ag
Cc1ccccc1-n1c(C)nc2ccccc2c1=O	11.2	-1.5	-4.8	1.0	67.8*!
O=[N+]([O-])/N=C1\NCCN1Cc1ccc(Cl)nc1	.	.	.	.	10.5
CCN(CC)CCN1C(=O)CN=C(c2ccccc2F)c2cc(Cl)ccc21	.	.	.	.	-9.2
COc1ccc2c(c1OC)CN1CCc3cc4c(cc3[C@H]1C2)OCO4	-113.0*	-80.4*	-13.3	1.2	-65.0
COc1cc2c(cc1O)CC1c3c(cc(O)c(OC)c3-2)CCN1C (stereo not drawn)	-13.6	.	.	.	-10.2
COc1cc(/C=C2\C[C@H]3[C@@H]4CC=C5C[C@@H](N6CCCC6)CC[C@]5(C)[C@H]4CC[C@]3(C)[C@H]2O)cc(OC)c1OC	-69.6*	.	.	.	-28.0
CCOc1ccccc1CN1CCCC(C(=O)c2cc(F)ccc2F)C1 (stereo not drawn)	-71.8*	3.3	2.8	5.5	-20.4
C=C1C(=O)O[C@H]2[C@H]1[C@H](OC(=O)CC(=O)O[C@@H]1C[C@@H](C)[C@@H]3C=CC(=O)[C@@]3(C)[C@H]3OC(=O)C(=C)[C@H]13)C[C@@H](C)[C@H]1C=CC(=O)[C@]12C	-13.1	5.9	-1.1	3.3	-4.8
Cc1ccccc1CN1CCN(c2ccc(Cl)cc2)CC1	?	-13.6	-6.5	5.0	-18.6
CCCCCCCCCC(=O)O[C@H]1CC[C@H]2[C@@H]3CCC4=CC(=O)CC[C@@H]4[C@H]3CC[C@]12C	.	.	.	.	7.9
COc1ccccc1N=Cc1c(O)n(C)c(=O)n(C)c1=O	-9.6	-35.4*	0.1	2.2	0.3
CCOC(=O)[C@]12Cc3cc(Cl)ccc3[C@H]1N(C1CCCCC1)C(=O)c1cc(OC)ccc12	-123.4*	.	.	.	-13.4
Cc1ccc(NC(=O)N(Cc2ccc3c(c2)OCO3)C2CCN(Cc3ccccc3)CC2)cc1Cl	.	-7.0	-4.8	41.7*	-25.8
CCCCCc1cc(O)c2c(c1)OC(C)(C)[C@@H]1CCC(C)=C[C@@H]21	.	.	.	.	8.0
S=C(SSC(=S)N1CCCCC1)N1CCCCC1	.	.	.	.	-21.5
COc1ccc2[nH]c(C)c(CCNCc3cn(C)c4ccccc34)c2c1	0.0	-54.9*	-11.2	41.2*	-8.2
Cc1ccc(C(C)C)c(OCC(=O)N2CCN(CCc3ccncc3)CC2)c1	.	-13.1	-0.6	-2.1	-7.6
COc1cc2c(cc1OC)C(C1c3cc4c(cc3CCN1C)OCO4)OC2=O (stereo not drawn)	-11.1	6.0	-3.3	1.2	-5.8
CC(C)C[C@H]1C(=O)N2CCC[C@H]2[C@]2(O)O[C@](NC(=O)[C@@H]3C=C4c5cccc6[nH]cc(c56)C[C@H]4N(C)C3)(C(C)C)C(=O)N12	-75.8*	-27.0	0.1	8.7	-8.7
NP(N)(=O)NC(=O)c1ccc(F)cc1	.	.	.	.	8.5
COc1cc(C)c(CN2CCN(c3ccccc3)CC2)cc1C	-64.7*	-12.4	-7.8	3.1	-51.6
CC(C)C[C@H]1C(=O)N2CCC[C@H]2[C@]2(O)O[C@](NC(=O)[C@@H]3C[C@@H]4c5cccc6[nH]cc(c56)C[C@H]4N(C)C3)(C(C)C)C(=O)N12	.	.	.	.	16.7
CC(=O)O[C@H]1C[C@H](O[C@H]2[C@@H](O)C[C@H](O[C@H]3[C@@H](O)C[C@H](OC4CC[C@@]5(C)[C@H](CC[C@@H]6[C@@H]5CC[C@]5(C)[C@@H](C7=CC(=O)OC7)CC[C@]65O)C4)O[C@@H]3C)O[C@@H]2C)O[C@H](C)[C@H]1O[C@@H]1O[C@H](CO)[C@@H](O)[C@H](O)[C@H]1O (stereo partly drawn)	.	.	.	.	9.9
CCC(=O)O[C@]1(c2ccccc2)CCN(C)C[C@H]1C	.	.	.	.	-19.2
COc1ccccc1N1CCNCC1	-17.2	-9.7	-8.1	2.8	-10.8
SMILES	D3 antag	D1 antagonist	D1 potentiator	D1 ag	D3 ag
Cc1ccc(OCC(=O)N2CCN(CCc3ccncc3)CC2)cc1C	.	-5.8	-0.8	0.5	-6.8
CC1CCCN(CC(=O)N2CCCc3ccccc32)C1 (stereo not drawn)	-57.4*	5.4	0.4	-0.7	-35.4
CC1=Nc2ccccc2/C1=C/c1c(O)[nH]c(=O)[nH]c1=O	7.1	23.0	-0.2	-2.4	5.5
CCON=O	.	.	.	.	7.1
CCN(CC)C(=O)N[C@H]1C[C@@H]2c3cccc4[nH]cc(c34)C[C@H]2N(C)C1	-3.9	-89.5*	-5.8	2.0	79.4*
O=P1(Oc2ccccc2)OCCCS1 (stereo not drawn)	10.2	-30.3*	-1.8	1.3	0.8
CCCN(CCC)C1Cc2cc(OC)c(OC)cc2C1	-103.5*	.	.	.	-89.7
Oc1ccc(CC2CC3CCN2CC3)cc1O (stereo not drawn)	2.5	-9.9	-4.0	-0.5	8.6
O=C1NC(=O)C(CCc2ccncc2)(Cc2cccc(Cl)c2Cl)C(=O)N1c1ccc(Br)cc1 (stereo not drawn)	13.5	-75.7*	-9.2	1.6	5.0
C=C1C(=O)O[C@@H]2C[C@@H](C)[C@@H]3C=CC(=O)[C@@]3(C)[C@@H](OC(=O)CC(=O)O[C@H]3[C@@H]4C(=C)C(=O)O[C@@H]4C[C@@H](C)[C@@H]4C=CC(=O)[C@]43C)[C@H]12	-110.1*	-3.0	-4.0	3.9	-31.6
